Results: PubChem BioAssay AID777 (Sanford-Burnham Center for Chemical Genomics, 2007)
Out of some 96,000 compounds screened, about 19,000 (20%) were called active. A selection follows. Unmarked numbers belong to inactive results.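 The calls were made as follows: active = blocking of liver enzyme CYP2C9 beyond about 50% at 5 µM (limit read from the data); inactive = the rest.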

biological target: Cytochrome P450 2C9 (Homo sapiens) (UniProt P11712); test: blockers of cytochrome P450 2C9 activity – biochemical, luminescence, ADME assay, primary screen (AID 777); conditions: CYP2C9 Supersomes, luciferin-H conversion, at 5 µM, stronger effect = higher value
Sequence (P11712 whole entry, looked up): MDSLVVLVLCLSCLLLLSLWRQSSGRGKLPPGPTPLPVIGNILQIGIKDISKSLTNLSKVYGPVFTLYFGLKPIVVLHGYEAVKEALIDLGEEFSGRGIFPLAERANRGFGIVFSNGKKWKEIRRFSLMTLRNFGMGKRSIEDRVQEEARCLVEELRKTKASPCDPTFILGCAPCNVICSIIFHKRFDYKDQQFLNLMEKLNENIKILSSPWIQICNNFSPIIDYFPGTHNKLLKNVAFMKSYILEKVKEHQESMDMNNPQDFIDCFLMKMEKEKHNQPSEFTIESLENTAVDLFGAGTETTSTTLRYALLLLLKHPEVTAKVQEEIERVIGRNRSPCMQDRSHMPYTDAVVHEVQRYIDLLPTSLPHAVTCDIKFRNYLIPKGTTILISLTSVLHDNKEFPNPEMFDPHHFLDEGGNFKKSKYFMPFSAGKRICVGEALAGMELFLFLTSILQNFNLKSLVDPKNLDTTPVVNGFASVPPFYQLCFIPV

| SMILES | inhibition |
| --- | --- |
| CCC(C)c1ccc(O)c(/C=N/O)c1 (stereo unspecified) | 13.7% |
| Cc1cc2nc(C)n(CCCNC(=O)Nc3ccccc3)c2cc1C | 44.6% |
| CC(C)(CSc1nncn1/N=C/c1ccco1)NS(=O)(=O)c1ccc(Cl)cc1 | 61.2% (active) |
| COC(=O)C1=C(Nc2ccc(OC)cc2)C=C(C)C(C(=O)OC)C1c1ccc(C)cc1 (stereo unspecified) | 51.9% (active) |
| COc1ccccc1C1=Nc2cccc3cccc(c23)N1 | 24% |
| Cc1cccc(N2CC(C)Cn3c2nc2c3c(=O)n(CC(=O)OCc3ccccc3)c(=O)n2C)c1 (stereo unspecified) | 86.9% (active) |
| Cc1ccc(-n2nc3c(c2NC(=O)c2ccc4c(c2)OCO4)CSC3)c(C)c1 | 1.1% |
| CCOC(=O)c1nnn(-c2nonc2OC)c1-c1ccccc1 | 26.7% |
| c1ccc(-c2oc3ncnc(N4CCOCC4)c3c2-c2ccccc2)cc1 | 18.1% |
| O=C(CSc1nnc(Cn2cnc3ccccc32)o1)c1ccccc1 | 32.1% |
| Cc1ccc(Cl)cc1NC(=O)COC(=O)C1CCCCC1 | 28.6% |
| CCOC(=O)C1CCN(C(=O)Cc2c(C(=O)O)[nH]c3ccccc23)CC1 | 5.4% |
| CCOC(=O)c1c(C)nc(-c2ccccc2)nc1NC(=O)C(C)C | 23% |
| Cc1ccc(C(C(=O)NCc2ccco2)N(CC2CCCO2)C(=O)Cn2nnc3ccccc32)cc1 (stereo unspecified) | 14.4% |
| O=C(O)C1CC(=O)N(Cc2cccnc2)C1 (stereo unspecified) | -22% |
| COC(=O)c1nc(NC(=O)c2ccccc2)n[nH]1 | 0.3% |
| CCn1c(Cc2ccccc2)nnc1SCC(=O)Nc1ccccc1 | 4% |
| CCN1CC=C2C(C#N)=C(N)C(C#N)(C#N)[C@H](c3ccoc3)[C@H]2C1 | -2.3% |
| CCOC(=O)C(C)Sc1nc2ccccc2c(=O)n1CC1CCCCC1 (stereo unspecified) | 78.8% (active) |
| CCC(=O)Nc1cccc(NC(=O)CSc2nnnn2C2CCCC2)c1 | 16.4% |
| Cc1ccc(C(=O)NCC(=O)O)cc1S(=O)(=O)N1CCCCC1 | 3.8% |
| C=CCn1c(=S)[nH]c2nc3c(cc2c1=O)COC(C)(C)C3 | 31.2% |
| Cc1cc(C(=O)OCC(=O)NCc2ccco2)c(C)n1-c1ccccc1 | 42.1% |
| C=CC[n+]1c(-c2ccc(C)cc2)csc1NNC(=O)Nc1ccccc1 | 8.5% |

| SMILES | inhibition |
| --- | --- |
| CN1CCN(S(=O)(=O)c2ccc(NC(=O)C3CCCO3)cc2)CC1 (stereo unspecified) | 60% (active) |
| CCOc1ccc(OCC)c(NC(=O)C2CCN(S(=O)(=O)c3c(C)noc3C)CC2)c1 | 48.4% |
| Cc1cc(N)n2nc(-c3ccc(C(C)(C)C)cc3)cc2n1 | 38.3% |
| O=C(Nc1ccc(F)c(Cl)c1)C1CCN(S(=O)(=O)c2cccnc2)CC1 | 9.3% |
| COCCOC(=O)C1=C(C)NC(=O)NC1c1ccc(Cl)cc1 (stereo unspecified) | -3% |
| CC(=O)Nc1ccc(C(=O)CSc2nnc(Cc3ccccc3)o2)cc1 | 33.3% |
| COc1ccc(-c2nnn(Cc3nc(N)nc(N4CCCCC4)n3)n2)cc1 | 17.3% |
| CNC(=O)c1csc(-c2ccccc2)n1 | 13.2% |
| CCOC(=O)c1ccc(NC(=O)CSc2ncccn2)cc1 | 34.5% |
| COc1ccc(OC)c(C(=O)CSc2nnc(-c3cccs3)o2)c1 | 54.4% (active) |
| Cc1cc(NC(=O)Cn2nc(C(F)(F)F)c3c2CCCC3)no1 | 14.9% |
| CCOC(=O)CSc1nnc(CNC(=O)c2cccs2)n1-c1cc(OC)ccc1OC | 31.7% |
| CC(C)(C)n1c(=O)[nH]c2c(c1=O)CCC2 | -7.2% |
| CC(NC(=O)c1cc(-c2ccccc2)on1)c1ccccc1 (stereo unspecified) | -23.7% |
| COc1ccc(Cl)cc1S(=O)(=O)Nc1cccc(C(=O)O)c1 | 14.1% |
| COc1ccc(C(=O)Nc2nc(-c3ccc(OC)cc3)c(-c3ccc([N+](=O)[O-])cc3)s2)cc1 | 19.7% |
| C/C(=N\NS(=O)(=O)c1cccc([N+](=O)[O-])c1)c1cc2ccccc2o1 | 91.4% (active) |
| CCCCCCNC(=O)CSc1nccn1Cc1ccccc1 | 77.3% (active) |
| FC(F)(F)c1nc2ccccc2nc1N/N=C/c1ccc(Cl)cc1 | 21.3% |
| CC(C)CC[n+]1ccn(C2=C([O-])c3ccccc3C(=O)/C2=N\S(=O)(=O)c2ccccc2)c1 | 40.4% |
| CCCCOC(=O)Cn1c(=O)n(CC(=O)OCCCC)c2cc(C)ccc21 | 60.8% (active) |
| CN(C)c1nc2n(c(=O)n1)CCO2 | 2.6% |
| Cc1cccc(NC(=O)C2CCN(S(=O)(=O)c3cccc4cccnc34)CC2)c1 | -180% |
| COc1ccccc1N1CCN(C(=O)Cn2nnc(-c3cccs3)n2)CC1 | 47.2% |

| SMILES | inhibition |
| --- | --- |
| O=C(NCc1ccco1)c1ccc(CS(=O)(=O)Cc2ccc(F)cc2)o1 | 40.7% |
| N#C/C(=C/c1ccc(Cl)cc1)NC(=O)c1ccccc1 | 40.8% |
| CN1CCN(CC(=O)C23CC4CC(CC(C4)C2)C3)CC1 | 5.7% |
| COc1ccccc1N=C1SC(C)CN1C(=O)C1CCC1 (stereo unspecified) | -6.6% |
| N#C/C=C1\Sc2ccccc2C(=O)N1CC(=O)N1CCN(S(=O)(=O)c2ccccc2)CC1 | -15.4% |
| CC(=O)c1cc2c(cc1NC(=O)CN1CCCCCC1)OCO2 | 0.4% |
| CC1OC2C(OC1C)N(S(C)(=O)=O)CCN2S(C)(=O)=O (stereo unspecified) | -6.8% |
| O=C(CSC1=Nc2ccccc2C2=NC(c3ccccc3)C(=O)N12)NCC1CCCO1 (stereo unspecified) | 39.3% |
| C#CCNc1nc(C(C)C)nc2c1nnn2Cc1ccccc1F | 40.2% |
| Oc1ccc(-c2csc(Nc3cccnc3)n2)cc1 | 37.6% |
| Cc1noc(/C=C/N(C)C)c1S(=O)(=O)N1CCCC(C(=O)NCc2ccco2)C1 (stereo unspecified) | 48.9% |
| O=C(Cn1nnc(-c2ccc(CN3CCOCC3)cc2)n1)NC1CCCCC1 | 25.3% |
| O=C(CS(=O)(=O)Cc1ccccc1)Nc1cccnc1 | -3.4% |
| CCOC(=O)CN(Cc1ccc(OC)c(OC)c1)S(=O)(=O)c1ccc(OC)cc1 | 64% (active) |
| COc1ccc(-c2oc(/N=C/N3CCCC3)c(C#N)c2-c2ccc(OC)cc2)cc1 | 96.9% (active) |
| Cc1nn(C)c(Oc2ccc(Cl)cc2)c1C=O | 0% |
| CCN(CC)Cc1cc(C(C)=O)ccc1O | -7.4% |
| Cc1ccc(NC(=O)CN(C)S(=O)(=O)c2cnc[nH]2)cc1C | 93.7% (active) |
| Cc1ccc(Oc2ccc(N)cc2)cc1 | 29.2% |
| C=CCn1c(CC(=O)Nc2cccc(OC)c2)nnc1SCC(=O)NC1CCCCC1 | 10% |
| O=C(Cn1cncn1)N/N=C/c1c2ccccc2cc2ccccc12 | 63.7% (active) |
| Cn1c2ccccc2c2c(C(=O)N3CCN(c4ccc(F)cc4)CC3)cn(C3CCCC3)c(=O)c21 | 89.6% (active) |
| CCOC(=O)CSc1nnc(CNC(=O)Cc2ccccc2)n1-c1ccccc1OC | 8.6% |
| Cc1[nH]n(-c2cccc(Cl)c2)c(=O)c1-c1ccc(Cl)cc1 | -1% |

| SMILES | inhibition |
| --- | --- |
| Cc1csc(NC(=O)NC2(C(F)(F)F)Oc3ccccc3O2)n1 | -6.5% |
| CCOc1ccc(C(=O)NCCCN2CCCC2=O)cc1 | 12.3% |
| CCOC(=O)c1c(NC(C)=O)sc2c(O)c(Br)ccc12 | 55% (active) |
| N#Cc1ccccc1-n1c(N)c(C(=O)N2CCCC2)sc1=S | 69.3% (active) |
| O=c1oc2c(Cl)cc(Cl)cc2cc1-c1nnc(Nc2ccccc2F)s1 | -4.3% |
| COc1ccc(C)cc1S(=O)(=O)NC1CCCCC1 | 22.8% |
| COC(=O)c1ccc(C2C(Oc3ccccc3C)C(=O)N2CCc2ccc(OC)c(OC)c2)cc1 (stereo unspecified) | 54.9% (active) |
| c1ccc(CSc2nnc(-c3ccco3)n2Cc2ccccc2)cc1 | 31.7% |
| Cc1cccc2nc(CNc3ccc(F)cc3)cn12 | 38.8% |
| CCOC(=O)c1ccc(COC(=O)c2cc(=O)[nH]c3ccccc23)o1 | -27.9% |
| COc1ccc(Nc2ncc(C(=O)N3CCN(c4ccccc4OC)CC3)c3ccccc23)cc1 | 65.9% (active) |
| O=C(O)CSCc1nc2ccccc2s1 | -9.7% |
| O=C(CNC(=O)c1ccco1)OCC(=O)c1ccccc1 | -2.5% |
| Nc1cc(=O)nc(SCc2ccccc2)n1Cc1ccco1 | 7.5% |
| O=C(NCN1CCN(CCO)CC1)c1cnccn1 | 10.7% |
| Cc1no[n+]([O-])c1COc1ccccc1/C=C1\NC(=S)NC1=O | 30.2% |
| CCC(=O)N(Cc1cc2cc(OC)ccc2[nH]c1=O)c1ccccc1C | 36.4% |
| CCC1CCCCN1CCCNC(=O)Cn1nc(-c2ccccc2)ccc1=O (stereo unspecified) | 9.1% |
| C=CCNc1nc(N)c(C(=C(C#N)C#N)c2ccccc2)s1 | 69.6% (active) |
| Cn1c(-c2ccco2)nc2cc3ccccc3cc21 | 26.1% |
| CN1C(=O)c2ccc(NC(=O)c3c(F)c(F)c(F)c(F)c3F)cc2C1=O | -24% |
| O=C(Nc1c2c(nn1-c1ccc(F)cc1)CS(=O)C2)C12CC3CC(CC(C3)C1)C2 (stereo unspecified) | 14.4% |
| Cc1nc2cc(-c3ccc(F)cc3)nn2c(N2CCOCC2)c1C | 8.9% |
| Cc1cc(C)nc(NC2=NCC(=O)N2c2ccc(Cl)cc2)n1 | -8.5% |
